NR3A LBD binder – NR3A (human) ligand-binding domain modulation | NR3A LBD differential scanning fluorimetry, Tm shift; 0% = protein alone, 100% = glycine-bound protein | Tm shift relative to glycine control, % at 25 µM | hit rate 2.5% among 340,000 | AID 1259313;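 active means melting temperature shift of at least 10% of the positive control shift, at one fixed dose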
ADAM10 inh – inhibitors of human ADAM10 | inhibition, % at 7 µM | recombinant ADAM10, EDANS/DABCYL FRET peptide cleavage, 3 h | O14672 | AID 720582 | hit rate 0.62% among 370,000;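 active means inhibition above a per-campaign cutoff equal to the mean of compounds falling between control-based bounds plus 3 SD, cut at about 20% in these data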;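 further: 0% = DMSO wells while the 100% control is not disclosed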
Target sequence (O14672 214-748 limits assumed): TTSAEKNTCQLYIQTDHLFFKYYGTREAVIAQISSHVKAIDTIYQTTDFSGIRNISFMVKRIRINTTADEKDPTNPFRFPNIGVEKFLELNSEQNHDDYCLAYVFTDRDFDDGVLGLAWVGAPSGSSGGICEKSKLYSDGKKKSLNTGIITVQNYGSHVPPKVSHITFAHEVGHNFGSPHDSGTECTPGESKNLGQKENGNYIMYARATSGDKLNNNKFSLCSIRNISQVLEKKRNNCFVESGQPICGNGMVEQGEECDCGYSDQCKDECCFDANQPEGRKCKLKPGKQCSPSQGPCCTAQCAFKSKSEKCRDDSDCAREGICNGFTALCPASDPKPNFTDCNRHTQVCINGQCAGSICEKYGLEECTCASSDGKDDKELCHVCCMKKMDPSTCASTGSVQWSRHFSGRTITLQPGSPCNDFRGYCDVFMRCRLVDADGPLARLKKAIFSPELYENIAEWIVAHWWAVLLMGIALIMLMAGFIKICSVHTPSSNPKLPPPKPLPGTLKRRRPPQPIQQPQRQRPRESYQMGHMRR
AHR activator – activates the human aryl hydrocarbon receptor. activation, % at 5 µM. AID 2796. hit rate 2.5% among 320,000. AHR-responsive luciferase reporter cells, luminescence; in the data active means activation above about 47%;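 further: 0% = vehicle wells and 100% = reference agonist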
ADAM17 inh – ADAM17 inhibition, QFRET primary screen | hit rate 0.83% among 370,000 | AID 720648 | P78536 | recombinant ADAM17, EDANS/DABCYL FRET peptide cleavage | inhibition, % at 6.95 µM;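 active means inhibition above the mean of compounds lying between control limits plus 3 SD, set per campaign, cut at about 8.5% in these data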;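 further: 0% = DMSO-only wells as the low control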
proKLK7 act – activates the human kallikrein-7 zymogen. P49862. purified proKLK7, EDANS-DABCYL substrate fluorescence; 100% is mature enzyme control, 0% vehicle. activation, % at 7 µM. hit rate 0.9% among 370,000;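 active means activation above the mean of all tested compounds plus 3 SD, computed per campaign excluding outliers beyond control limits, cut at about 13% in these data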
rCAG RNA binder – binds r(CAG) RNA repeats | r(CAG) RNA repeat, TO-PRO-1 dye displacement fluorescence | inhibition, % at 3 µM | hit rate 1.3% among 370,000;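 active means inhibition above the plate cutoff, the mean of all test compounds on that plate plus 3 SD, cut at about 35% in these data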;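 further: 0% = DMSO alone and 100% = 100 µM mitoxantrone as full dye displacement; higher means more dye released from RNA so lower well fluorescence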
Numbers without * were called inactive; nt = not tested or not shown. Sampled rows, rich in hits. Any-hit rate of the full collection: about 7%.

SMILES	NR3A LBD binder	ADAM10 inh	AHR activator	ADAM17 inh	proKLK7 act	rCAG RNA binder
CCCCOc1ccc(C(=O)NC2CCCCN(C(C)C)C2=O)cc1 (configuration not stated)	nt	-11.6	nt	-2.4	0.5	-4.4
O=C1CC(c2ccc(Cl)cc2)CC(=O)C1CS(=O)(=O)c1ccccc1 (configuration not stated)	-7.4	5.2	-2.8	-1.4	-0.7	11.9
O=C([C@@H]1C[C@H]1c1ccccc1)N1CC[C@H]2[C@H](CCCN2Cc2ccc(F)cc2)C1	nt	-4.3	nt	-5.7	-0.1	1.0
COc1ccc(NC(=O)Nc2cccs2)cc1Cl	30.4*	1.9	13.2	2.2	-0.1	10.3
O=C(O)c1ccc(COc2ccccc2/C=C2\NC(=O)N(Cc3ccc(F)cc3)C2=O)cc1	-0.1	-3.3	0.0	0.0	0.1	8.8
Nc1ccc(O)cc1C(=O)OCC(=O)c1ccc(C2CCCCC2)cc1	4.9	-96.1	-1.1	-35.4	-10.4	51.1*
O=C(/C=C/c1cccc(Cl)c1)Nn1c(-c2cccs2)nc2ccccc2c1=O	17.3*	-7.8	7.6	-2.2	-0.1	6.4
Cc1ccc(NCC(=O)N/N=C/c2cccc(Br)c2)cc1	0.5	-5.0	69.8*	-5.9	0.0	2.8
CCc1cccc2c(C(=O)CN3C(=O)NC4(CCc5ccccc54)C3=O)c[nH]c12 (configuration not stated)	-4.7	6.0	12.8	1.7	0.3	14.3
COc1ccc(Nc2nc3ccc(OC)cc3s2)cc1	28.4*	1.2	-2.7	0.2	-0.1	0.1
CCCc1c(C(=O)N/N=C/c2ccncc2)nnn1-c1nonc1N	3.5	0.8	nt	-3.1	0.0	-2.4
CCCc1cc(=O)n2[nH]c(-c3ccccc3)cc2n1	-0.9	-32.1	71.9*	-12.1	-4.8	-3.7
CCOC(=O)c1c(NCc2ccccc2)n[nH]c1C	-8.2	0.0	47.7*	-2.4	0.0	-5.8
CCc1cccc(NC(=O)c2ccc(NS(=O)(=O)c3c(C)noc3C)cc2)c1	28.9*	14.1	12.9	3.9	0.8	26.4
Nc1ccn([C@@H]2O[C@H](C(=O)N[C@H](Cc3ccccc3)C(=O)NCC(F)(F)F)[C@@H](O)[C@H]2O)c(=O)n1	nt	-1.8	nt	-1.9	0.0	3.6
Cc1ccc(N2C(=O)c3ccccc3C2=O)cc1Cl	11.7*	13.9	11.5	1.0	-0.7	0.5
COc1ccc(C(=O)N=c2sc3c(C)ccc(OC)c3n2C)cc1	-7.4	-16.5	56.2*	-2.3	0.2	3.9
COc1ccc(-c2n[nH]c(=S)n2C2CCCCC2)cc1	-1.8	3.4	-1.9	-1.6	0.1	0.8
COc1ccc(-c2cc(O)cc(O)c2)cc1	10.8*	-2.9	9.1	-5.5	0.4	5.1
CC(=O)N1Cc2cc(N)ccc2Oc2ccccc21	-1.3	8.2	2.1	-1.3	-0.1	6.7
Cc1cc(-c2cccs2)c2c(N)c(C(=O)c3ccc4c(c3)OCO4)sc2n1	20.6*	-0.5	6.1	0.4	0.7	2.3
COc1ccc(C(=O)NCCNc2ccc([N+](=O)[O-])cc2)cc1	14.3*	4.9	5.1	1.6	-0.1	2.9
COc1ccc(C(=O)N2CCCC(Nc3ccc(F)cc3)C2)cc1F (configuration not stated)	1.5	-14.2	-0.9	-5.8	0.7	-7.3
NC(=O)COC(=O)c1ccccc1SCC(=O)NC1CCCCCCC1	-0.7	-3.9	5.0	-4.8	1.2	-1.2
O=C(COCC(=O)N/N=C/c1ccccc1F)N/N=C/c1ccccc1F	-8.1	0.5	11.6	-0.3	-0.2	-4.2
SMILES	NR3A LBD binder	ADAM10 inh	AHR activator	ADAM17 inh	proKLK7 act	rCAG RNA binder
O=c1cc(-c2ccc3c(c2)OCCO3)oc2ccc(Cl)cc12	12.0*	-34.8	-1.9	-7.8	-1.2	-2.3
COc1ccc(Nc2cccc3ccccc23)cc1	-5.2	-78.5	77.1*	-20.4	-6.6	2.8
O=C(Nc1ccc(Cl)c(Cl)c1)c1ccncc1	-1.6	6.9	64.8*	1.1	0.0	5.5
Cc1cccc(NC(=O)C2(c3ccccc3)CC2(Cl)Cl)c1 (configuration not stated)	-4.0	5.2	1.1	2.5	0.3	1.7
COc1ccc(/C=N/N=C2/NC(=O)C(CC(=O)O)S2)cc1OS(=O)(=O)c1ccccc1 (configuration not stated)	2.4	-3.5	-0.3	2.2	-1.6	15.9
CCN(CC)Cc1c(C(=O)N/N=C/c2ccccn2)nnn1-c1nonc1N	2.4	1.7	6.6	0.1	0.1	-3.3
C[C@H](O)[C@@H]1CN2CCc3c([nH]c4cccc(-c5ccccc5)c34)[C@@H]2C[C@@H]1N(C)C(=O)Nc1ccccc1	nt	-49.8	nt	-14.0	-1.6	7.5
COc1ccc(CCNC(=O)c2sc3cc(C)ccc3c2Cl)cc1	12.4*	-4.8	1.4	-4.5	-0.2	1.2
CCOc1ccc(N/C=C/C(=O)c2ccc3ccccc3c2)c([N+](=O)[O-])c1	37.2*	nt	-6.0	nt	nt	nt
COc1cc(/C=N/Nc2nc3ccccc3s2)ccc1OC(=O)c1ccccc1F	-11.2	-4.1	78.3*	0.1	-0.2	8.0
O=C1C(=Cc2cccn2-c2ccccc2)C(=O)c2ccccc21	2.7	-0.9	12.6	-1.4	-1.7	13.2
Cc1ccsc1/C=N/Nc1cccc(C(=O)O)c1	20.5*	-12.3	-10.2	-4.5	0.3	16.1
CCCCN(CC)CCCNC(=S)Nc1ccc2nc3n(c(=O)c2c1)CCCCC3	0.8	-24.7	0.1	-8.5	-0.5	-1.8
Cc1ccc(C)c(Cn2nnc3c(=O)[nH]c(C4CCN(S(=O)(=O)c5ccc(S(=O)(=O)N(C)C)cc5)CC4)nc32)c1	4.2	-2.7	-2.3	-1.0	-0.7	5.1
Cc1cc(C)cc(NC(=O)C2CCCN2/C=C/C(=O)C(F)(F)F)c1 (configuration not stated)	12.5*	8.3	7.5	3.7	0.4	1.1
Cc1ccccc1CSCC(=O)c1c(N)n(C)c(=O)n(C)c1=O	10.6*	-7.1	8.5	-0.8	0.7	-2.7
Cc1ccc(S(=O)(=O)N2CCN(C(=O)c3cc4c(C)nn(-c5ccccc5C)c4s3)CC2)cc1	1.0	21.7*	5.4	9.0*	-0.1	8.4
O=c1cc(-c2cccs2)oc2ccc(Cl)cc12	-6.8	-413.7	19.1	-108.2	1.7	9.6
COC(=O)[C@]12C[C@H](CC(=O)NCc3cccc(C(F)(F)F)c3)C(=O)N(Cc3cccc4ccccc34)C1=C[C@H](C1CCCC1)O[C@@H]2C	nt	6.0	nt	-0.3	-0.5	5.1
O=C(Nc1cccc(Cl)c1)Nc1nccs1	31.3*	2.4	17.8	-2.5	-0.7	11.0
CNC(C)C(=O)NC(C(=O)NC(C)C(=O)Nc1cccc2ccccc12)C(C)C (configuration not stated)	nt	-21.9	nt	-5.8	-0.5	5.3
Cc1ccc(NC2CCCN(C(=O)c3cccnc3)C2)cc1C (configuration not stated)	2.9	-4.9	47.7*	-4.3	-0.2	-6.6
O=C(CCCN1C(=O)/C(=C\c2cccs2)SC1=S)Nc1cc([N+](=O)[O-])ccc1O	23.4*	-4.1	3.2	-4.3	-0.1	5.0
COc1ccc(C2=CSC(/N=C/c3ccc(F)cc3)=NN2)cc1	21.2*	-6.6	69.8*	-5.6	-0.9	17.0
COc1ccc(NC(=O)c2ccc3ccccc3c2OC)cc1	-0.2	8.7	-0.6	-2.6	0.5	-0.8

Screens: PubChem, several laboratories
